Values without a mark were called inactive. Unless noted, how the calls were made is not given here.
Target: Homeobox protein Hox-A13 (Mus musculus) (UniProt Q62424)
Assay: inhibitors of HoxA13-DNA binding, primary screen, biochemical, fluorescence polarization, labeled oligonucleotide (AID 1185)
Conditions: 15 min, higher = more signal, called active from +8 up or from −8 down

Chain of Homeobox protein Hox-A13 (Mus musculus) (Q62424 whole entry, looked up): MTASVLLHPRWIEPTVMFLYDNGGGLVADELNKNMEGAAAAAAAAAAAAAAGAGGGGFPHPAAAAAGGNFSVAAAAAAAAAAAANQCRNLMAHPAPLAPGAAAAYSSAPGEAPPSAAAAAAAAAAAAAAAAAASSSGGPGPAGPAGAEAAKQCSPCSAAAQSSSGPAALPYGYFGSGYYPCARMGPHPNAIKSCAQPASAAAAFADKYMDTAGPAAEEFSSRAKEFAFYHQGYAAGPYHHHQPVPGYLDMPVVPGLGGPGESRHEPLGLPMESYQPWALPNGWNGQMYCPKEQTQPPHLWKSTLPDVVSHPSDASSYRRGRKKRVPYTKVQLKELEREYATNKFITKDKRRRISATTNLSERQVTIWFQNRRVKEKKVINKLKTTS

Compound | z-score
CC1CC/C=C\[C@H]2OC34C=CCN(C(C)C)C(=O)[C@H]3N(CCCCCCO)C(=O)[C@@H]4C2C(=O)O1 (some centres not stated) | -3.74
O=C1C2C=CC(C(O)c3ccc(Br)cc3)N(Nc3ccccc3F)C2C(=O)N1c1ccccc1 (configuration not stated) | -2.41
COC(=O)[C@@]1(Cc2ccc(OC)cc2)[C@H]2c3cc(C(=O)N4CCCC4)n(Cc4cccc5ccccc45)c3C[C@H]2CN1C(=O)c1ccccc1 | -1.44
CCOC(=O)C1CCCCN1 (configuration not stated) | 0.65
COc1ccc([Si](C)(C)[C@H]2[C@H](CCn3cc([C@H](O)c4ccccc4)nn3)O[C@@]3(C(=O)N(Cc4ccc(N5C(=O)c6cccc7cccc5c67)cc4)c4ccccc43)[C@@H]2C)cc1 | -0.717
[N-]=[N+]=NCc1ccccc1C[C@@]1(C(=O)N2CCOCC2)N=C(c2ccc(OCCCO)cc2)O[C@@H]1c1ccccc1 | -4.1
COC(=O)C(CC#Cc1ccc2c(c1)[C@]1(C(=O)N2)[C@H](C(=O)N2CCN(c3ncccn3)CC2)[C@H]2C(=O)O[C@H](c3ccccc3)[C@H](c3ccccc3)N2[C@@H]1c1ccc(OCCO)cc1)C(=O)OC | 1.63
[N-]=[N+]=Nc1ccccc1[C@@H]1OC(c2ccc(OCCCO)cc2)=N[C@]1(Cc1ccccc1)C(=O)NCC(O)CO (some centres not stated) | -3.18
CCCC[C@@H]1C[C@H]1[C@@H](NC(=O)c1cccs1)c1ccc(C(F)(F)F)cc1 | -0.891
COC(=O)[C@@]1(Cc2ccc(OC)cc2)[C@H]2c3cc(C(=O)N(C)C)n(CCO)c3C[C@H]2CN1C(=O)c1ccccc1 | -4.38
CCOC(=O)C[C@H]1[C@H](OC(=O)Cc2ccc3c(c2)OCO3)[C@@H](NC(=O)CC(C)C)c2cc(OCCCO)ccc2N1C(=O)Cc1ccc(OC)cc1 | -3.35
O=C1NC(=O)C2C1C=CC(C(O)c1ccco1)N2Nc1ccccn1 (configuration not stated) | -3.55

Test system: not listed separately
Assay: inhibitors of hydroxyurea-induced Chk1 phosphorylation, primary screen, imaging, HeLa, phospho-Chk1 antibody, percent positive cells (AID 1186)
Conditions: hydroxyurea-induced phospho-Chk1 immunofluorescence imaging, higher = more signal

Compound | z-score
O=C1OCCC=C[C@H]2OC34C=CCN(Cn5nnc6ccccc65)C(=O)[C@H]3N(CCCCCCO)C(=O)[C@@H]4C12 (some centres not stated) | -0.667
O=C1C[C@@](C(=O)NCCN2CCOCC2)(c2ccc([N+](=O)[O-])cc2)[C@@H](c2ccc(CO)cc2I)N1C1CCCCC1 | 0.0213
NC(=O)N1C(=O)C2C(C1=O)C1C=C(CCCO)C2C(c2cccs2)N1Cc1cccc(OC(F)(F)F)c1 (configuration not stated) | -0.356
C=C(/C(=C/C[C@H](OC(C)=O)c1ccccc1OCCO)c1cc(C(=O)OC)ccc1OC)C(C)C | -0.0815
CCCC[C@@H](O)C1=C(COc2ccccc2)C[C@H]2C(=O)N(C)C(=O)[C@H]2[C@H]1CO | -1.66
O=C1NC(=O)C2C1C=CC(C(O)c1cccc3ccccc13)N2Nc1ccc(Cl)cc1Cl (configuration not stated) | 0.461
COc1ccc(-c2cc3c(c(CCc4ccccc4)n2)[Si](C(C)C)(C(C)C)OC3)cn1 | -0.0328
COC(=O)[C@@]1(Cc2ccc(F)cc2)[C@H]2c3cc(C(=O)N4CCCC4)n(CCc4ccc(O)c(O)c4)c3C[C@H]2CN1C(=O)c1ccccc1 | 0.333
CC1=C[C@@]2(CO)C(=O)[C@]3(CO3)[C@@H]1[C@H]1[C@]2(C)C=C(CO)C(=O)[C@]12CO2 | -0.441
O=C(NCC(F)(F)F)[C@@H]1c2ccccc2C(=O)N(Cc2ccc(OC(F)(F)F)cc2)[C@H]1c1ccc(CO)cc1 | -0.263
COC(=O)Cn1c(C(=O)N(C)C)cc2c1C[C@H]1CN(C(=O)c3ccccc3)[C@@](Cc3ccc(F)cc3)(C(=O)OC)[C@@H]21 | 0.927
COc1ccc([Si](C)(C)[C@H]2[C@H](CC(=O)N(CCO)Cc3ccccc3)O[C@@]3(C(=O)N(Cc4cccc(N5CCOC5=O)c4)c4ccccc43)[C@@H]2C)cc1 | -0.178
COCCCNC(=O)[C@]1(CCS(=O)(=O)c2ccccc2)N=C(c2ccc(OCCCO)cc2)O[C@@H]1c1ccccc1CN=[N+]=[N-] | -0.684
[N-]=[N+]=Nc1ccccc1C[C@]1(C(N)=O)N=C(c2ccc(OCCCO)cc2)O[C@H]1c1ccccc1N=[N+]=[N-] | -0.433
C#CCN([C@@H](Cc1ccc(O)cc1)C(=O)OC)[C@@H](/C=C/C1CC1)[C@H](O)Cc1ccccc1 | -0.453
CN(C)c1ccc(C(O)C2C=CC3C(=O)N(c4ccccc4)C(=O)C3N2Nc2ccc([N+](=O)[O-])cc2)cc1 (configuration not stated) | 0.55
NCCCCCCNC(=O)[C@@H]1C[C@@H]2C(=O)N[C@@H](CCCCN)C(=O)N2[C@@H]1c1cccc(OCCO)c1 | -0.545
CCOC(=O)C1=CC[C@@H](c2ccc(OCc3ccccc3)c(OC)c2)N(S(=O)(=O)c2ccc(C)cc2)[C@H]1c1ccc(SC)cc1 | -0.387

Compound | z-score
COC(=O)[C@@]1(Cc2ccccc2)[C@H]2c3cc(C(=O)N(C)C)n(Cc4c(CO)[nH]cc(C)c4=O)c3C[C@H]2CN1C(=O)c1ccccc1 | -0.0454
CN1C(=O)C2C=CC(C(O)COCc3ccccc3)N(N(c3ccccc3)c3ccccc3)C2C1=O (configuration not stated) | -0.0138
CCC[C@@H]1C[C@@]1(CCC)[C@@H](NC(=O)OCc1ccccc1)c1ccc(-c2ccccc2)cc1 | 0.977
COCCOC(=O)N1C(=O)[C@@]2(c3cc(C#CC4=CCCCC4)ccc31)[C@H](c1ccc(OCCO)cc1)N1[C@H](c3ccccc3)[C@H](c3ccccc3)OC(=O)[C@H]1[C@@H]2C(=O)NC[C@H](O)c1ccccc1 | 0.107
C=C(CCCC)/C(=C/C[C@@H](OC(=O)c1ccncc1)c1ccccc1OCCO)c1cnc2ccccc2c1 | 0.294
CC1CC/C=C\[C@H]2OC34C=CCN(C(C)C)C(=O)[C@H]3N(CCCCCCO)C(=O)[C@@H]4C2C(=O)O1 (some centres not stated) | -0.108
O=C1C2C=CC(C(O)c3ccc(Br)cc3)N(Nc3ccccc3F)C2C(=O)N1c1ccccc1 (configuration not stated) | -0.863
COC(=O)[C@@]1(Cc2ccc(OC)cc2)[C@H]2c3cc(C(=O)N4CCCC4)n(Cc4cccc5ccccc45)c3C[C@H]2CN1C(=O)c1ccccc1 | -0.491
CCOC(=O)C1CCCCN1 (configuration not stated) | 0.0889
COc1ccc([Si](C)(C)[C@H]2[C@H](CCn3cc([C@H](O)c4ccccc4)nn3)O[C@@]3(C(=O)N(Cc4ccc(N5C(=O)c6cccc7cccc5c67)cc4)c4ccccc43)[C@@H]2C)cc1 | -0.283
[N-]=[N+]=NCc1ccccc1C[C@@]1(C(=O)N2CCOCC2)N=C(c2ccc(OCCCO)cc2)O[C@@H]1c1ccccc1 | 0.123
COC(=O)C(CC#Cc1ccc2c(c1)[C@]1(C(=O)N2)[C@H](C(=O)N2CCN(c3ncccn3)CC2)[C@H]2C(=O)O[C@H](c3ccccc3)[C@H](c3ccccc3)N2[C@@H]1c1ccc(OCCO)cc1)C(=O)OC | -0.162
[N-]=[N+]=Nc1ccccc1[C@@H]1OC(c2ccc(OCCCO)cc2)=N[C@]1(Cc1ccccc1)C(=O)NCC(O)CO (some centres not stated) | -0.358
CCCC[C@@H]1C[C@H]1[C@@H](NC(=O)c1cccs1)c1ccc(C(F)(F)F)cc1 | 0.984
COC(=O)[C@@]1(Cc2ccc(OC)cc2)[C@H]2c3cc(C(=O)N(C)C)n(CCO)c3C[C@H]2CN1C(=O)c1ccccc1 | 0.931
CCOC(=O)C[C@H]1[C@H](OC(=O)Cc2ccc3c(c2)OCO3)[C@@H](NC(=O)CC(C)C)c2cc(OCCCO)ccc2N1C(=O)Cc1ccc(OC)cc1 | -0.839
O=C1NC(=O)C2C1C=CC(C(O)c1ccco1)N2Nc1ccccn1 (configuration not stated) | 0.0556

— PubChem BioAssay
